Results on five compounds are retold here after PubChem BioAssay.

Activity calls are given as the source filed them.

A short description of assay [1]: small molecules captured by biotinylated probe aFSTL3 – biochemical, small-molecule microarray, fluorescence 635/667, stem cell growth factor project, primary screen (AID 1064).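 Further: measures binding of the biotinylated anti-FSTL3 antibody to printed compounds.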 To be noted: higher = more signal.
Assay [2] can be described thus: binders from COS7 lysate, DM2A8 probe, primary screen, torsin A project, cell lysate, small-molecule microarray, fluorescence 635/667 (AID 1065). The following applies: higher = more signal, COS7 lysate expressing mutant human TOR1A.
Assay [3] in a line: small molecules captured by biotinylated probe aFGF2 – biochemical, small-molecule microarray, fluorescence 635/667, stem cell growth factor project, primary screen (AID 1067).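 Further: measures binding of biotinylated aFGF2 protein to printed compounds on slides; z-score merges feature fluorescence and signal-to-noise across triplicate slides.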 To be noted: higher = more signal.
The nature of assay [4]: small molecules captured by biotinylated probe aFGF10 – biochemical, small-molecule microarray, fluorescence 635/667, stem cell growth factor project, primary screen (AID 1071).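 Further: score merges 667 nm spot intensity and signal to noise from triplicate slides.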 To be noted: higher = more signal.
The target of assay [5] is Neurogenic locus notch homolog protein 2 (Homo sapiens) (UniProt Q04721). The assay can be described thus: small molecules binding Notch2 protein – biochemical, small-molecule microarray, 635 nm fluorescence, stem cell growth factors, primary screen (AID 1073). To be noted: higher = more signal.
Chain of Neurogenic locus notch homolog protein 2 (Homo sapiens) (Q04721 whole entry, looked up, canonical isoform): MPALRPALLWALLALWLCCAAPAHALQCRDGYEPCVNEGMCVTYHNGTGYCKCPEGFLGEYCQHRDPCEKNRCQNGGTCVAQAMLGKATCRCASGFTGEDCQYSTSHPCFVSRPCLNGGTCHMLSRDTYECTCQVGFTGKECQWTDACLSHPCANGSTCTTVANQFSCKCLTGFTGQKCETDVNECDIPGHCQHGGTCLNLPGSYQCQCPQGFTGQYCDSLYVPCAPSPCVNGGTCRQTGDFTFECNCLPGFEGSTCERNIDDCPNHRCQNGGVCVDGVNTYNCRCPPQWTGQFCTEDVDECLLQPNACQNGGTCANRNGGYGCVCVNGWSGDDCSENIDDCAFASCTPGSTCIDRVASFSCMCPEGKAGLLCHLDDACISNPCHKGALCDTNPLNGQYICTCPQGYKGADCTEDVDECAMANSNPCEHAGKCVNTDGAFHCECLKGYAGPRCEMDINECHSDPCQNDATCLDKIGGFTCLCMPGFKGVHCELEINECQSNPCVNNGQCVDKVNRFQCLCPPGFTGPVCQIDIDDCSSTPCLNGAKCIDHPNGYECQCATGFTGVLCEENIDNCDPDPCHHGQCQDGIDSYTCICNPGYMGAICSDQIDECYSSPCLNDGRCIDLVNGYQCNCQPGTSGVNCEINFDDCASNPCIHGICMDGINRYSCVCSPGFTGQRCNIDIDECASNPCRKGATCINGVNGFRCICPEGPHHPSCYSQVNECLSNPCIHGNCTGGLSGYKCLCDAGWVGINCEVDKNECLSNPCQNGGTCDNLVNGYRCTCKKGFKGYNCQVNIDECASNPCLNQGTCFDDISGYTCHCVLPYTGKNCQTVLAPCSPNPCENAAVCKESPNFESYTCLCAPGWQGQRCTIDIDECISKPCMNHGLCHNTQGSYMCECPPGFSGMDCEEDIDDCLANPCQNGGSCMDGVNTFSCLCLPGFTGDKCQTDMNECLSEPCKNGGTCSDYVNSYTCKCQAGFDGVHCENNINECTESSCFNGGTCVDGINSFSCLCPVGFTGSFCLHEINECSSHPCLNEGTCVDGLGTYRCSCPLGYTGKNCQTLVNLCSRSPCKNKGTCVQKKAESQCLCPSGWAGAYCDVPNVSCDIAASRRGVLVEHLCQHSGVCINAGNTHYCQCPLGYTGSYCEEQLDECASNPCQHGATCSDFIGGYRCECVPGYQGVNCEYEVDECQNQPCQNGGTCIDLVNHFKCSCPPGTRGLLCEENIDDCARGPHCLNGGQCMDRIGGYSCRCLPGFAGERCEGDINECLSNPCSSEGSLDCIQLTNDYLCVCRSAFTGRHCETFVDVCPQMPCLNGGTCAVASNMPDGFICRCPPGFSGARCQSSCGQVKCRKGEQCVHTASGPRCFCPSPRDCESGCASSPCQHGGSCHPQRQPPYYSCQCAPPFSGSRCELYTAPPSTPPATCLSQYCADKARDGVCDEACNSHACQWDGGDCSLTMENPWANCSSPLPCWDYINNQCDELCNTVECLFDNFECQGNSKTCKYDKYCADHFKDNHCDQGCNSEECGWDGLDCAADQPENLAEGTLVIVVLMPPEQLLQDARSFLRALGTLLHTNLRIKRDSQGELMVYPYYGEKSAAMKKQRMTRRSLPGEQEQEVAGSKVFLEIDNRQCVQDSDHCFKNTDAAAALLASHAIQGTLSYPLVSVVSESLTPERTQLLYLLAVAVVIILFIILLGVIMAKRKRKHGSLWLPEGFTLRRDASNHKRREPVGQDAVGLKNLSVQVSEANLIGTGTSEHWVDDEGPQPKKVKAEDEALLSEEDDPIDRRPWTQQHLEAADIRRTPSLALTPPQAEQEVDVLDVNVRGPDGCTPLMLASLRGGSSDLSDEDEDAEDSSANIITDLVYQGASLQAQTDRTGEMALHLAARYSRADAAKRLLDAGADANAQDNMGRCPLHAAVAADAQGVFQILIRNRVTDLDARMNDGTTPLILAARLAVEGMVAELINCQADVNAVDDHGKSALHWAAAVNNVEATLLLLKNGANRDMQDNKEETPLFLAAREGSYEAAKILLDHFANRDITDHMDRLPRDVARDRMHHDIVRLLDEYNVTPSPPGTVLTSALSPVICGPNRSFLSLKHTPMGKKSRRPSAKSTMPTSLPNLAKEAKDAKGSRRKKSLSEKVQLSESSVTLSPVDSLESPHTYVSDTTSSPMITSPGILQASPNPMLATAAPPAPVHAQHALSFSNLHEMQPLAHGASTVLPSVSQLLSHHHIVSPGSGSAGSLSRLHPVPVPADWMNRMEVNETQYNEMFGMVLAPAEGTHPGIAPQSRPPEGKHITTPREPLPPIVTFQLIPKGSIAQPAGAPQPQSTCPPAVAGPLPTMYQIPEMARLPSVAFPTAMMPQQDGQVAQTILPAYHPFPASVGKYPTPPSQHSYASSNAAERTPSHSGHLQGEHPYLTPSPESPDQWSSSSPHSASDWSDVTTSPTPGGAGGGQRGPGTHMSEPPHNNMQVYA
Assay [6] has as its target Pro-neuregulin-1, membrane-bound isoform (Homo sapiens) (UniProt Q02297). The assay can be described thus: small molecules binding neuregulin-1 protein – biochemical, small-molecule microarray, fluorescence 635/667, psychiatric disease protein project, primary screen (AID 1075).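 Further: score combines 667 nm spot fluorescence with signal to noise.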 To be noted: NRG1 binding, 635 nm fluorescence, higher = more signal.
For assay [7], the system named is Neuregulin-1 EGF-like domain. The assay can be described thus: small molecules binding NRG1 EGF domain – biochemical, small-molecule microarray, 635 nm fluorescence, primary screen (AID 1081).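 Further: binding of the protein to compounds printed on small-molecule microarray slides.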 The following applies: higher = more signal.
The nature of assay [8]: FRG1 expression reporter modulators in myotubes – cell-based, C2C12 myotubes, firefly/Renilla luciferase, luminescence, FRG1 inhibition for FSHD, primary screen (AID 1084). To be noted: FRG1 promoter luciferase, higher = more signal, called active from +8 up or from −8 down.
Assay [9] is described as follows: small molecules captured by biotinylated probe aFST – biochemical, small-molecule microarray, fluorescence 635/667, stem cell growth factor project, primary screen (AID 1086).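 Further: score merges 667 nm fluorescence with signal-to-noise of each printed compound spot.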 To be noted: higher = more signal.
A short description of assay [10]: binders of probe aHhip on microarray, primary screen, stem cell growth factor project, biochemical, small-molecule microarray, fluorescence 635/667 (AID 1087).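 Further: score merges spot fluorescence at 667nm with spot signal to noise ratio.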 The following applies: higher = more signal.
Assay [11] has as its system PRMT1 (protein arginine N-methyltransferase 1). The assay can be described thus: small molecules binding arginine methyltransferase PRMT1 – biochemical, small-molecule microarray, 635 nm fluorescence, primary screen (AID 1088).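 Further: binding of Prmt1 protein to compounds spotted on small-molecule microarray slides.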 To be noted: higher = more signal.
The nature of assay [12]: growth effects on S. cerevisiae YJM789 – YJM789 clinical isolate, OD600, 24 h, basal, primary screen (AID 1089).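 Further: growth of clinical yeast isolate S. cerevisiae YJM 789 seeded 1000 cells per well; test concentration not given here.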 The following applies: higher = more signal, called active from +8 up or from −8 down.
The nature of assay [13]: S. pombe growth modifiers, basal conditions – strain 972, OD600, 24 h, no modulator, primary screen (AID 1090).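 Further: basal condition with compound alone and no growth modifier present; test concentration not given here.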 The following applies: S. pombe 972 growth, higher = more signal, called active from +8 up or from −8 down.
Assay [14] can be described thus: budding yeast growth modifiers under rapamycin – strain BY4716, OD600, 96 h, primary screen (AID 1091). Further: test concentration not given here. The following applies: S. cerevisiae BY4716 + rapamycin, higher = more signal, called active from +8 up or from −8 down.
The target of assay [15] is Torsin-1A-interacting protein 2 (Homo sapiens) (UniProt Q8NFQ8). The assay can be described thus: small molecules binding lysate-expressed LULL1 – cell lysate, human LULL1 lysate, 635/667 nm fluorescence, primary screen (AID 1092).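 Further: probe is lysate of COS7 cells overexpressing human LULL1; score merges per-feature 667 nm fluorescence with signal-to-noise.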 To be noted: small-molecule microarray, hLULL1 lysate binding, 635 nm fluorescence; higher = more signal.
Chain of Torsin-1A-interacting protein 2 (Homo sapiens) (Q8NFQ8 whole entry, looked up): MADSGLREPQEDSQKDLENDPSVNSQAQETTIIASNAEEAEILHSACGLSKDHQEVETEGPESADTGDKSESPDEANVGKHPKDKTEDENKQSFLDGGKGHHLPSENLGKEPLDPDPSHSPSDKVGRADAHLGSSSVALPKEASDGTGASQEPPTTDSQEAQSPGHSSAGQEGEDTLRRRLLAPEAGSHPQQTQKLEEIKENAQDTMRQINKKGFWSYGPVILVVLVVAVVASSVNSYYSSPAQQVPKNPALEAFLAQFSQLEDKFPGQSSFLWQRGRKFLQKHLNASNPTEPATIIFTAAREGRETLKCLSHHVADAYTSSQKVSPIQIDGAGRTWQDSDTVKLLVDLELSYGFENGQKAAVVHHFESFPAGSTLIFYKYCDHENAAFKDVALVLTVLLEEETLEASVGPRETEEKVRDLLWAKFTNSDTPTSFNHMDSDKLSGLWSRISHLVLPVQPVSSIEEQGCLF
Assay [16] can be described thus: optical density change of DRC41 E. coli – strain DRC41, OD650, 24 h, E. coli filamentation project, primary screen (AID 1093).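 Further: MC1000 strain lacking acrAB efflux and sulA so SOS filamentation is blocked; test concentration not given here.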 The following applies: E. coli DRC41 growth, higher = more signal, called active from +8 up or from −8 down.
The nature of assay [17]: probe aLefty2 binding to arrayed compounds – biochemical, biotinylated probe, 635/667 nm fluorescence, primary screen (AID 1094).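 Further: score merges spot fluorescence near 667 nm with spot signal-to-noise ratio.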 To be noted: small-molecule microarray, higher = more signal.
The subject of assay [18] is Noggin (protein binding on small-molecule microarray). The assay can be described thus: small molecules binding Noggin protein – biochemical, 635/667 nm fluorescence, primary screen (AID 1095).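 Further: score merges 667 nm feature fluorescence with signal to noise over triplicate slides.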 To be noted: 635 nm fluorescence, higher = more signal.
Assay [19] deals with Neurogenic locus notch homolog protein 3 (Homo sapiens) (UniProt Q9UM47). The assay can be described thus: small molecules binding NOTCH3 protein – biochemical, 635/667 nm fluorescence, primary screen (AID 1096). To be noted: small-molecule microarray, 635 nm fluorescence, higher = more signal.
Assay [20] can be described thus: probe aEGFR binding to arrayed compounds – biochemical, biotinylated probe, 635/667 nm fluorescence, primary screen (AID 1097).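 Further: probe is a biotinylated anti-EGFR antibody binding compounds printed on slides; score combines fluorescence near 667 nm and signal to noise of each spot.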 The following applies: small-molecule microarray, higher = more signal.

Chain of Pro-neuregulin-1, membrane-bound isoform (Homo sapiens) (Q02297 whole entry, looked up, the tested form may be a part, canonical isoform): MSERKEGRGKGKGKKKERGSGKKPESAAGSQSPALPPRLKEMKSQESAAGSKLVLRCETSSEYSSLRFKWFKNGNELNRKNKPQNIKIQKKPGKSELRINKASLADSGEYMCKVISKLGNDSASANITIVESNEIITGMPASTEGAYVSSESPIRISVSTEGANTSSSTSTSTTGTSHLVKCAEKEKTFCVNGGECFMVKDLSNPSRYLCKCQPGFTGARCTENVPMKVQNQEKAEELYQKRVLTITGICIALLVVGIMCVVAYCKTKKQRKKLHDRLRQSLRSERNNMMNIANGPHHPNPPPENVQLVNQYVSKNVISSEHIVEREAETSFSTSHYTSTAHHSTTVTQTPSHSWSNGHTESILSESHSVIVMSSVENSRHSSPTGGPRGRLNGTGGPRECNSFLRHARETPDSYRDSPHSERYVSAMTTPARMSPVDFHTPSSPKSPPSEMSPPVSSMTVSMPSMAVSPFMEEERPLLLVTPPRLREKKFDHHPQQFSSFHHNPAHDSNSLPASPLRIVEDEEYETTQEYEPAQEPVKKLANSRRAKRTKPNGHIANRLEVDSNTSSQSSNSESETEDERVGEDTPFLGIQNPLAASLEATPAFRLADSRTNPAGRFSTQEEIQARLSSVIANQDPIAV

Consider `COC(=O)[C@@]1(Cc2ccc(OC)cc2)[C@H]2c3cc(C(=O)N4CCCC4)n(Cc4cc(F)c(F)c(F)c4)c3C[C@H]2CN1C(=O)c1ccccc1`, for which the composite z-score in [1] was found to be 2.91; in assay [2], 1.05; in assay [3] it was 0.746; in assay [4], 1.19; in assay [5], 1.82; in [6] it was 1.62. Further, the composite z-score in assay [7] amounted to 1.19; in [9] it was 3.01; in [10], 1.88; in assay [11] it was 1.25; in assay [15], 3.39; in assay [17], 1.44. Further, the composite z-score in [18] is -0.131; in [19] it was 1.01; in assay [20] it was 1.17. Further, the z-score in assay [8] is -0.104 (inactive); in assay [12], 0.68 (inactive); in assay [13], 1.39 (inactive); in assay [14] it was 7.41 (inactive); in assay [16], -1.19 (inactive).

Turning to `C=CCC(OC(C)=O)[C@@H]1[C@@H](N(Cc2cc3ccccc3o2)C(=O)Cc2ccc(F)cc2)c2cc(OCCCO)ccc2N1C(=O)Cc1ccc(OC)cc1` (stereo not given in full), the composite z-score in assay [1] is -0.115; in [2], 0.102; in [3] it was -0.0409; in assay [4], 0.351; in assay [5], -0.383; in [6], 0.16. Moreover, the composite z-score was -0.707 in [7]; -0.0711 in assay [9]; 0.0373 in assay [10]; -1.46 in assay [11]; -0.362 in assay [15]; -0.198 in assay [17]. The values for the composite z-score in [18], in assay [19] and in assay [20] were -0.0439, -1.37 and -0.131, respectively. The z-score in [8] is -2.16 (inactive); in assay [12], -1.54 (inactive); in assay [13], -0.644 (inactive); in [14] it was -0.624 (inactive); in [16], -0.824 (inactive).

Regarding `O=C1C[C@]2(c3ccc([N+](=O)[O-])cc3)C(=O)N(CCN3CCOCC3)c3cc(CO)ccc3[C@H]2N1CC12CC3CC(CC(C3)C1)C2`, the composite z-score in assay [1] is -0.0111; in [2], -0.624; in assay [3], -0.103; in assay [4], -0.164; in [5], -0.35; in assay [6], 1.38. Also, the composite z-score is -0.273 in assay [7]; 0.337 in assay [9]; 0.312 in [10]; -0.286 in [11]; 1.81 in assay [15]; 0.0023 in assay [17]. The results for the composite z-score in assay [18], in assay [19] and in [20] were -0.323, 0.111 and -0.156, respectively. Also, the z-score in assay [8] is 0.103 (inactive); in [12] it was -1.31 (inactive); in assay [13], -0.324 (inactive); in [14], -2.77 (inactive); in assay [16] it was 0.679 (inactive).

Take `CO[C@@H]1COC(=O)CC=C[C@@H](C)COC(=O)[C@H](COCc2ccccc2)NC(=O)CC=C[C@H]1C`: the composite z-score is -0.611 in assay [1]; 2.32 in [2]; -0.162 in assay [3]; -0.903 in [4]; -0.75 in assay [5]; -0.698 in assay [6]. Also, the composite z-score in assay [7] was -0.0535; in assay [9] it was -0.268; in assay [10], 0.0749; in assay [11] it was 0.943; in assay [15], -0.914; in assay [17] it was -0.183. Also, the composite z-score in assay [18] is 1.71; in assay [19], -0.551; in assay [20], -0.0899. The z-score is -1.05 (inactive) in assay [8]; 0.847 (inactive) in assay [12]; -0.584 (inactive) in assay [13]; 0.736 (inactive) in assay [14]; 0.154 (inactive) in [16].

As to `CN(C)CCCNC(=O)[C@@H]1c2ccccc2C(=O)N(Cc2ccccc2)[C@H]1c1ccc(CO)cc1`, the composite z-score in [1] was 0.532; in assay [2] it was -0.338; in assay [3] it was 0.311; in assay [4] it was -0.343; in [5], -1.08; in assay [6], -0.0367. The composite z-score in assay [7] is 0.571; in assay [9] it was 0.178; in [10], -0.363; in [11], 0.0881; in assay [15], 0.282; in assay [17] it was 0.555. The results for the composite z-score in [18], in [19] and in [20] were -0.848, -1.21 and 0.259, respectively. In addition, the z-score was -1.01 (inactive) in assay [8]; 0.115 (inactive) in [12]; -0.699 (inactive) in assay [13]; -0.848 (inactive) in [14]; 0.442 (inactive) in [16].
